Reference: PubChem BioAssay
A number with no mark means an inactive call. No rule for the calls is given here.

Molecular target: Pantothenate synthetase (Mycobacterium tuberculosis (strain ATCC 25618 / H37Rv)) (UniProt P9WIL5)
Test: Recombinant Mtb pantothenate synthetase (PanC) inhibitors, coupled enzyme, confirmatory (AID 375);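 also: 0% = full reaction with vehicle and 100% = no enzyme background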
Settings: coupled enzyme assay; at 10 µM, hits give high values

Sequence of Pantothenate synthetase (Mycobacterium tuberculosis (strain ATCC 25618 / H37Rv)) (P9WIL5 whole entry, looked up): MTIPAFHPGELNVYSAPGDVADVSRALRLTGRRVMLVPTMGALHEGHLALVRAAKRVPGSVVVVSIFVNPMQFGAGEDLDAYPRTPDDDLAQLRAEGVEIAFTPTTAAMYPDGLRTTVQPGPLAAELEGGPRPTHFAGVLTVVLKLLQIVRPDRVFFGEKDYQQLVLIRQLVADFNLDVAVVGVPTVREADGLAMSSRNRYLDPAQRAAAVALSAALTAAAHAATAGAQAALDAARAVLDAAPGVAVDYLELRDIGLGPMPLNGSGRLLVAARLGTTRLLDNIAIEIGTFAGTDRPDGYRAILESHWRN

Structure (SMILES)	inhibition [%]
CCCC(=O)Nc1c2c(nn1-c1ccc(OC)cc1)CS(=O)C2 (stereo unspecified)	1
Nc1nc(Cl)nc2c1ncn2[C@@H]1O[C@H](CO)[C@@H](O)[C@H]1O	3
CCCC(CCC)C(=O)OC1C[C@H]2CC[C@@H](C1)[N+]2(C)C (stereo partly specified)	0
Cc1ccc2cc(C#N)c(NCCCNC(=O)C3CCCO3)nc2c1 (stereo unspecified)	0
Cc1ccc(-c2nnc(N3CCN(C(=O)CN4C(=O)c5ccccc5C4=O)CC3)c3ccccc23)cc1	0
CCC(C(=O)OCC(=O)Nc1c(C)n(C)n(-c2ccccc2)c1=O)c1ccccc1 (stereo unspecified)	2
COC(=O)c1ccc(Cl)c(NC(C)=O)c1	4
CCc1cccc(NC(=O)Cn2cc3c(n2)CCCC3)c1	0
COc1ccc(CN(Cc2cc3cc4c(cc3[nH]c2=O)OCO4)C(=O)NC2CCCCC2)cc1	3
Cc1cc(-c2ccccc2)nc2cc(C(=O)NCCCn3ccnc3)nn12	7
CCCCOC(=O)Cn1c(=N)n(CCN2CCOCC2)c2ccccc21	0
Cc1c(C(=O)OC2CCC(C)CC2)[nH]c2c1C(=O)CCC2 (stereo unspecified)	2
O=C(CSc1nc(-c2ccccc2)cs1)NC(=O)NCc1ccco1	0
NC(=O)CSc1nnc(-c2cnccn2)n1-c1ccccc1	0
O=C(NCC1CCCO1)C1CC(c2ccc(Cl)c(Cl)c2)=NO1 (stereo unspecified)	0
Cc1ccccc1-c1nc(CN2CCC(C(=O)NC3CCN(Cc4ccccc4)CC3)CC2)c(C)o1	0
